Screens deposited in PubChem BioAssay by several laboratories.
PrPC surface inh: reduces human prion protein on the cell surface. hit rate 0.43% among 370,000. P04156. inhibition, % at 13.8 µM. AID 720596. cell surface PrPC, TR-FRET read-out; in the data active = inhibition above about 24%
BJeLR lethal: kills HRASV12-expressing BJeLR cells | BJeLR (HRASV12) viability, CellTiter-Glo ATP luminescence, 48 h | inhibition, % (concentration not given with the values) | hit rate 0.17% among 300,000; in the data active = inhibition above about 50%
Mtb FBA inh: inhibitors of M. tuberculosis fructose-bisphosphate aldolase | P9WQA3 | purified M. tuberculosis FBA, fluorescence read-out | inhibition, % at 1 µM | hit rate 2.3% among 360,000 | AID 588726; in the data active = inhibition above about 27%
Target sequence (P9WQA3 whole entry, looked up): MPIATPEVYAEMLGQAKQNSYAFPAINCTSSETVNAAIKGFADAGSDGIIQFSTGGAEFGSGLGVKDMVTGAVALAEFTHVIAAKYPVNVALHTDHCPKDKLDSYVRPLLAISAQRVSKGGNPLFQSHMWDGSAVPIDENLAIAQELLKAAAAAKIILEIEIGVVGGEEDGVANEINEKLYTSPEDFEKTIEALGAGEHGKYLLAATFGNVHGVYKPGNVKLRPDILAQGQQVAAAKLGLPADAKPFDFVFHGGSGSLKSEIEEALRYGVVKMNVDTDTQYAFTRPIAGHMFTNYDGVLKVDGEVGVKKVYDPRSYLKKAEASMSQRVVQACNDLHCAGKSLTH
PrP UTR inh: suppresses PrP 5' UTR mRNA reporter expression; cell-based PrP 5' UTR mRNA reporter, plate reader; inhibition, % (no concentration beside the values); hit rate 0.35% among 340,000; in the data active = inhibition above about 52%
GDH-TPI inh: inhibits GDH-TPI coupling enzymes, artifact for Mtb FBA screen; GDH-TPI coupled enzyme counterscreen, NADH absorbance; inhibition, % at 4.8 µM; hit rate 1.2% among 360,000; AID 588335; in the data active = inhibition above about 30%
PfHsp40 rescue: restores yeast growth despite PfHsp40 toxicity | S. cerevisiae expressing PfHsp40, growth rescue, ATP luminescence | growth rescue, % at 12.5 µM | hit rate 0.68% among 340,000 | AID 504582; in the data active = growth rescue above about 28%, passing the limit was not always enough;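 note: yeast W303a lacking pdr1 and pdr3 grown in galactose medium; growth measured after three days at 30 °C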
Large screens that a line does not name were inactive. Rows were chosen to be rich in hits. Some 4.5% of all compounds tested hit in one or more screens of this group.

CCCCNS(=O)(=O)/C=C/c1ccc(OC)cc1CNC(=O)OC(C)(C)C	none (no result: BJeLR lethal, Mtb FBA inh, PrP UTR inh, GDH-TPI inh, PfHsp40 rescue)
CCOC(=O)[C@]12CCCCC/C=C\1N(CCc1ccc(Cl)cc1)C(=O)[C@H]2CC(=O)N1CCOCC1	none (no result: BJeLR lethal, Mtb FBA inh, PrP UTR inh, GDH-TPI inh, PfHsp40 rescue)
C[C@H]1[C@H](N)CC[C@@]23CCCN2C(=O)CCC[C@@H]13	none (no result: BJeLR lethal, Mtb FBA inh, PrP UTR inh, GDH-TPI inh, PfHsp40 rescue)
CCc1ccc(/C=C2\SC(=S)N(CCC(=O)NCCCN3CCOCC3)C2=O)cc1	BJeLR lethal 103
Cc1nc(CNS(=O)(=O)c2ccc(Br)cc2)cs1	none
N#CC1=C(N)Oc2cc(N)ccc2C1c1cccc(Br)c1 (centres undefined)	BJeLR lethal 56
Cc1ccc(NC(=S)c2nc3ccccc3[nH]2)c(C)c1	PfHsp40 rescue 331
COc1ccc(C(=O)/C=C/C(=O)N(CC(=O)NC2CCCCC2)Cc2ccccc2OC)c(O)c1	BJeLR lethal 51.4
COc1ccc(C=NNC(=O)c2cc(-c3ccc(C)c(C)c3)n[nH]2)cc1OCc1ccccc1	none (no result: BJeLR lethal, Mtb FBA inh, PrP UTR inh, GDH-TPI inh, PfHsp40 rescue)
O=[N+]([O-])c1ccc(Cl)c(/C=N/n2c(-c3ccncc3)n[nH]c2=S)c1	none
O=C(O)c1ccccc1-c1nc(-c2ccccc2)c(-c2ccccc2)[nH]1	none
CC1=CCC[C@@H]2[C@@](C)(CC/C(C)=C/C(=O)O)[C@H](C)CC[C@@]12C	PfHsp40 rescue 58
COc1cc(C2Nc3ccccc3C(=O)N2NS(C)(=O)=O)ccc1O (centres undefined)	none
O=C1NC2C(=CC(O)C(O)C2O)c2cc3c(cc21)OCO3 (centres undefined)	PrPC surface inh 91 (no result: BJeLR lethal)
COc1ccc(S(=O)(=O)N2CCN(C(=O)Cc3cccs3)CC2)cc1	none
Cc1ccccc1Cn1ccc2ccc(-c3ccc4ccn(Cc5ccccc5)c4c3)cc21	none (no result: BJeLR lethal, Mtb FBA inh, PrP UTR inh, GDH-TPI inh, PfHsp40 rescue)
CCCCCNC(=O)C(c1ccc(C(F)(F)F)cc1)n1c(=O)c(-c2ccco2)nc2ccccc21 (centres undefined)	none (no result: BJeLR lethal, Mtb FBA inh, PrP UTR inh, GDH-TPI inh, PfHsp40 rescue)
COc1ccccc1NS(=O)(=O)c1cc(NC(=O)C(C)C)ccc1N1CCCCC1	none
O=C(Nc1cc2cc([N+](=O)[O-])ccc2oc1=O)c1cccs1	none (no result: PrPC surface inh, Mtb FBA inh, PrP UTR inh, GDH-TPI inh, PfHsp40 rescue)
S=C(NCc1ccccc1)Nc1ccc(Cl)cc1	none
COc1ccc(/C=N/NS(=O)(=O)c2ccccc2)cc1OC(=O)c1ccc(C)cc1	none
CC(=O)c1ccc(NC(=O)CSc2nc(C3CC3)nc3ccccc23)cc1	none
CC(C)(C)C(=O)Nc1ccc(Sc2ccc([N+](=O)[O-])cc2)cc1	none
C=CCOc1ccc(/C=C2\SC(N3CCCCC3)=NC2=O)cc1	GDH-TPI inh 38
CCOC(=O)c1ccccc1NC(=O)C1CC(=O)N(C(C)(C)C)C1 (centres undefined)	none
Cc1ccc(S(=O)(=O)N2CCN(CC3CC4C=CC3C4)CC2)cc1 (centres undefined)	none
CCC(=O)OCOc1ccc(/C=C2/CCC(CN(C)C)C2=O)cc1 (centres undefined)	GDH-TPI inh 32 (no result: BJeLR lethal)
CCCN1CCS(=O)(=O)N(Cc2cn(Cc3ccccc3)nn2)C(C(=O)OC)C1 (centres undefined)	none (no result: BJeLR lethal, Mtb FBA inh, PrP UTR inh, GDH-TPI inh, PfHsp40 rescue)
COC(=O)Cc1c(C)c2ccc(OCc3nn[nH]n3)cc2oc1=O	Mtb FBA inh 189.4 (no result: PrP UTR inh)
CCOC(=O)Cc1c(C)c2c(O)cc(O)cc2oc1=O	Mtb FBA inh 121
CCCCCNc1nc2ccccc2nc1NS(=O)(=O)c1cccs1	GDH-TPI inh 31.0
c1ccc(-c2ccc(-c3cn4c(n3)CCC4)cc2)cc1	Mtb FBA inh 158
CC(Oc1cc2oc(=O)c3c(c2cc1Cl)CCC3)C(=O)NCc1cccnc1 (centres undefined)	none
CCCCCn1c(-c2ccco2)nc2nc3ccccc3nc21	Mtb FBA inh active
O=C(CNC(=O)c1cccc(OC(F)F)c1)OCc1cc(=O)n2cc(Br)ccc2n1	GDH-TPI inh 31
O=C1CN(CC(=O)N2CCCCC2)c2ccccc2O1	PfHsp40 rescue 124.6
CCCC1CCC2(CC1)CCC2OC(=S)Nc1ccccc1 (centres undefined)	none (no result: BJeLR lethal, Mtb FBA inh, PrP UTR inh, GDH-TPI inh, PfHsp40 rescue)
Cc1ccc(C(=O)Nc2ccccn2)cc1S(=O)(=O)N1CCOCC1	none
COc1cc(/C=N/NC(=S)Nc2cccc(Cl)c2C)ccc1OCC(=O)N1CC(C)OC(C)C1 (centres undefined)	GDH-TPI inh 32.6
CCOC(=O)c1sc(NC(=O)c2ccco2)nc1-c1ccccc1	GDH-TPI inh 35
CCC[C@H]1[C@@H](N(C)Cc2ccccc2)CC[C@@]23CCCN2C(=O)CCC[C@@H]13	none (no result: BJeLR lethal, Mtb FBA inh, PrP UTR inh, GDH-TPI inh, PfHsp40 rescue)
O=C(NC1CCSc2ccccc21)c1ccc(Cl)c(S(=O)(=O)N2CCOCC2)c1 (centres undefined)	none
Nc1ccc(-c2nc3ncccc3o2)cc1	Mtb FBA inh active, GDH-TPI inh 43
O=C(NC1CCCCN(Cc2ccc(OC(F)(F)F)cc2)C1=O)c1cccc(F)c1 (centres undefined)	none (no result: BJeLR lethal, Mtb FBA inh, PrP UTR inh, GDH-TPI inh, PfHsp40 rescue)
Clc1ccc(-c2nnc3n2N=C(c2ccc(-c4ccccc4)cc2)CS3)cc1	none (no result: BJeLR lethal, Mtb FBA inh, PrP UTR inh, GDH-TPI inh, PfHsp40 rescue)
COc1ccc(N(C)S(=O)(=O)c2ccc(Cl)c(C(=O)NNC(=O)c3ccccc3O)c2)cc1	PfHsp40 rescue 248 (no result: BJeLR lethal)
Cc1ccccc1-n1c(C)cc(/C=N/NC(=O)c2ccncc2)c1C	GDH-TPI inh 31 (no result: PrP UTR inh)
O=C(Nc1ccc(O)cc1)/C(=C\C=C\c1ccccc1)NC(=O)c1ccccc1	GDH-TPI inh 74 (no result: PrP UTR inh)
CN(C)c1ccc(C=NC(CO)C(O)c2ccc([N+](=O)[O-])cc2)cc1 (centres undefined)	GDH-TPI inh 38
COC(=O)Cc1c(C)c2c(OCc3nn[nH]n3)cc(C)cc2oc1=O	Mtb FBA inh 172.3
c1ccc(Cn2c(-c3ccco3)nc3nc4ccccc4nc32)cc1	Mtb FBA inh active
O=C(C/C=N\O)Nc1ccc(Oc2ccccc2)cc1	PfHsp40 rescue 46
COc1cc(OC)cc(C(=O)Nc2nc3ccc(S(C)(=O)=O)cc3s2)c1	none
O=S(=O)(O)c1cc2oc(-c3ccccc3)nc2c2ccccc12	Mtb FBA inh active
N#CCSc1nc(-c2ccccc2)cs1	PfHsp40 rescue 36
CC(=O)Nc1ccc(/C=N/NC(=O)c2cccc(S(=O)(=O)N3CCOCC3)c2)cc1	GDH-TPI inh 36.1
Cc1ccccc1NC(=O)C1CCCN1/C=C/C(=O)C(F)(F)F (centres undefined)	none
N=c1oc2ccccc2cc1C(=O)Nc1cccc(F)c1	none
COC(=O)c1ccc(S(=O)(=O)c2ccccc2)c(N)c1	Mtb FBA inh 121
Cc1ccc(-c2nc(C#N)c(NCCc3ccccn3)o2)cc1	none
CCCc1cc(=O)oc2c3c(cc(OCC(=O)NCC4CCC(C(=O)O)CC4)c12)OC(C)(C)CC3 (centres undefined)	Mtb FBA inh active
COc1ccc(/C=C/C(=O)Nc2cc(S(=O)(=O)N3CCOCC3)ccc2OC)cc1	GDH-TPI inh 31 (no result: BJeLR lethal)
O=C(CN(C(=O)Cn1nnc(-c2ccc(F)cc2)n1)c1ccc(F)cc1)NC1CCCC1	none
C=CCn1c(-c2ccccc2)nc(=S)c2c1CC(C)(C)OC2	GDH-TPI inh 35
N#CCSc1ccc2nc(-c3ccccc3)cn2n1	Mtb FBA inh 134
Cc1cccc(OCC(=O)Nc2nnc(-c3ccco3)s2)c1	none
O=C(/C=C/c1ccco1)N1CCN(c2ccc(F)cc2)CC1	none
N=c1c(C(=O)NCC2CCCO2)cc2c(=O)n3ccccc3nc2n1Cc1cccnc1 (centres undefined)	Mtb FBA inh active
